The list is not random: actives were taken first. Their share in the collection is about 0.65%.
MRP resist rev: reversal of MRP1-mediated doxorubicin resistance, primary screen, H69AR cells, doxorubicin co-treatment; H69AR cells + 2 uM doxorubicin, CellTiter-Glo, 72 h; differential viability (reversal), % at 10 µM; 0.04% of 85,000 active; AID 602, 2007;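 active means viability drop by adding the cancer drug above about 55%, with treated viability meeting a 40% cutoff, limit read from the data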;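 further: viability without doxorubicin minus viability with 2 µM doxorubicin for each compound; larger differential means the compound sensitizes cells more to doxorubicin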
MRP1 act: H69AR viability gain despite doxorubicin, primary screen, MRP-1 activator project, H69AR cells, CellTiter-Glo; viability rescue; viability increase, % at 10 µM; 0.61% of 140,000 active;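 active means viability gain under doxorubicin at or above a set limit, the compound median plus 3 SD, cut at about 4.7% in these data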;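 further: MRP-1 overexpressing cells given doxorubicin 25 µM after compound pretreatment; 18-22 h compound pretreatment then 72 h with doxorubicin before readout; 0% = doxorubicin-only wells and 100% = vehicle-treated cells without doxorubicin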
The depositor's hits bear a star; . = no result given.

SMILES	MRP resist rev	MRP1 act
Cc1cccc(NC(=O)Cn2c(=O)n(Cc3ccco3)c(=N)c3c4c(sc32)COC(C)(C)C4)c1	-2.5	9.4*
Cc1ccc(Nc2nnc(-c3ccc(N4CCOCC4)c([N+](=O)[O-])c3)c3ccccc23)cc1	.	5.2*
COc1ccc(OC)c(NC(=O)C(=O)N/N=C/c2ccccc2[N+](=O)[O-])c1	.	-2.9
S=C(N/N=C/c1ccccc1)N1CCOCC1	.	0.2
C=CCOc1ccc(/C=N/NC(=O)C(=O)Nc2ccccn2)cc1OC	.	-2.8
CCOc1ccc(-c2nc(C#N)c(NCC(C)C)o2)cc1	5.7	6.8*
COc1ccc(NC(=O)CC2C(=O)N(c3ccc(F)cc3)C(=S)N2NC(=O)c2ccc(Cl)cc2)cc1 (stereo not given)	.	4.8*
N/C(Cc1cccs1)=N\OC(=O)COc1ccc(Br)cc1	-3.2	5.3*
COCCNC(=O)C(c1ccc(C)o1)N(C(=O)c1snc(C(N)=O)c1N)c1cc(C)cc(C)c1 (stereo not given)	-6.0	-5.4
CCN(CC)S(=O)(=O)c1ccc(Cl)c(C(=O)Nc2ccc(Cl)cc2[N+](=O)[O-])c1	.	-2.6
COc1cc(/C=C(\C#N)c2ccccn2)ccc1OCc1ccccc1Cl	.	5.9*
CCc1ccc(C2CC(c3cccc(OC)c3)n3nc(N)nc3N2)cc1 (stereo not given)	7.6	.
O=C(Nc1nc(=O)n(C(=O)C2CC2)s1)c1ccccc1	.	6.8*
COc1cc(/C=C(\C#N)c2ccccn2)ccc1OCC(=O)Nc1cccc(C(F)(F)F)c1	.	-4.8
COc1ccc(N(C(=O)c2ccccc2OC(C)=O)C(C)C2CC2)cc1 (stereo not given)	6.9	-4.4
COc1cccc(C=Nc2cc(C)cc(C)c2)c1O	.	-2.5
Cc1ccc(C(=O)Nc2nc(=O)n(C(=O)C3CC3)s2)cc1	.	0.8
COc1ccccc1N1CCN(C(=O)c2ccc3nc(-c4ccco4)c(-c4ccco4)nc3c2)CC1	21.9	-1.5
C=C(C)c1cccc(C(C)(C)NC(=O)N(Cc2ccccc2)Cc2ccco2)c1	5.7	-0.3
COC(=O)c1[nH]c2c(c1C)C(=O)CCC2	-1.3	-0.6
COc1ccccc1CNC(=O)c1cc2c(=O)n(C)c3ccccc3c2n1C	1.4	.
C/C(=N\NC(=O)c1ccc(Cn2cc(Br)cn2)o1)c1cccc(NC(=O)C(C)(C)C)c1	.	0.1
C=CCN(C(=O)Nc1ccc(Cl)cc1)C1CC(=O)N(c2ccc(OC)cc2)C1=O (stereo not given)	0.8	6.6*
CCOC(=O)C(C(=O)Nc1ccccn1)C1CCCCC1 (stereo not given)	-15.2	-3.5
Cc1cc(C)cc(-n2c(C)cc(/C=C3\C(=N)N4N=C(CC(C)C)SC4=NC3=O)c2C)c1	.	4.7*
SMILES	MRP resist rev	MRP1 act
N#C/C(=N\Nc1ccc(S(=O)(=O)N2CCCCC2)cc1)C(N)=S	.	-2.0
COc1ccc(C(=O)NCCn2cc(SCC(=O)Nc3nnc(C)s3)c3ccccc32)cc1	-35.5	7.9*
Cc1csc(NC(=O)c2nc3nc(C)cc(C)n3n2)n1	-2.8	-2.0
CC(C)CC(c1nnnn1C(C)C)N1CCN(c2ccccc2)CC1 (stereo not given)	8.2	-1.7
Cc1cc(C(=O)N/N=C/c2cc(Br)ccc2OC(=O)c2ccccc2)n[nH]1	.	9.4*
O=C(COC(=O)c1cccc(C(F)(F)F)c1)NCc1ccccc1	.	-1.4
CC12CCC(C(=O)N(CSC(=S)N/N=C\c3ccccc3Cl)C1=O)C2(C)C (stereo not given)	12.0	3.8
Cc1oc2cc(O)cc(C)c2c(=O)c1-c1cnn(-c2ccccc2)c1	-7.0	-2.0
O=C(NCc1ccc(Cl)cc1)C(=O)NCC1OCCN1C(=O)c1cccs1 (stereo not given)	.	6.4*
Cc1ccc(NC(=S)NN(C)c2cc(C)nc(C)n2)cc1	.	-1.2
C=CCN(C(=O)Nc1ccc(F)cc1)C1CC(=O)N(c2ccc(OC)cc2)C1=O (stereo not given)	-10.9	1.7
Cc1cccc(C(=O)NCc2nnc3c4ccccc4c(-c4ccccc4)nn23)c1	.	-0.1
CCc1nnc(NC(=O)CCC(=O)N2CCN(Cc3ccc(Cl)cc3)CC2)s1	-10.0	6.3*
Cc1ccc(C)c(N2CCN(C(=O)c3ccc4nc(-c5ccco5)c(-c5ccco5)nc4c3)CC2)c1	0.7	9.9*
COc1ccc(NC(=O)CC2C(=O)N(c3ccc(Cl)cc3)C(=S)N2NC(=O)c2cccc(F)c2)cc1 (stereo not given)	.	5.1*
CCc1nnc(NC(=O)CCC(=O)N2CCN(Cc3ccccc3)CC2)s1	9.0	-0.7
Cc1ccc(NC(=O)CSc2nnc(-c3n[nH]c4ccccc34)n2-c2ccccc2)c(C)c1	.	-5.2
O=C(COC(=O)CCCOc1ccc(Cl)cc1Cl)Nc1cccc(Cl)c1	.	-2.0
COC(=O)N/N=C/c1ccc(-c2cc(Cl)ccc2Cl)o1	.	4.9*
O=C(NNC(=O)c1cccnc1)Nc1cccc(Cl)c1Cl	.	-0.1
O=C(NCc1ccc(Cl)cc1)C(=O)NCC1OCCN1S(=O)(=O)c1cccs1 (stereo not given)	.	4.1
CCN(CC)C(=S)Nc1ccc([N+](=O)[O-])cc1	.	-0.5
Cc1ccc(C)c2sc(NC(=O)c3ccc(N4CCCCC4)c([N+](=O)[O-])c3)nc12	.	6.7*
CCN(CC(=O)NC(C)C)C(=O)c1ccc(Cl)cc1	.	6.0*
COc1cc(CN(C2CCCCC2)S(=O)(=O)c2ccc(S(=O)(=O)N(C)C3CCCCC3)cc2)cc(OC)c1OC	.	-0.7
SMILES	MRP resist rev	MRP1 act
Cc1cc(C)c(C(CC(=O)c2cccs2)C(C#N)C#N)c(C)c1 (stereo not given)	.	-4.5
COc1ccccc1/C=C/C=N/n1c(C2CCCCC2)n[nH]c1=S	.	4.8*
CCCCOC(=O)c1ccc(NC(C)=O)cc1	.	-1.4
Cc1c(C(=O)OC2CCC(C)CC2)[nH]c2c1C(=O)CCC2 (stereo not given)	24.7	5.2*
O=c1[nH]c2ccccc2nc1-c1cccs1	5.0	-3.8
O=S1(=O)CC(N2CCCCC2)C(N2CCCCC2)C1 (stereo not given)	-0.9	-1.4
CCn1nnc(NC(=O)c2ccc(-c3ccc(Cl)cc3)o2)n1	11.4	-2.2
CCOC(=O)Cc1csc(NC(=S)NC(=O)c2ccc(Cl)cc2)n1	.	0.8
N#C/C(=N/Nc1ccccc1F)C(=N)N1CCOCC1	.	8.1*
COc1ccc(-c2n[nH]c(=S)n2/N=C/C=C/c2ccccc2OC)cc1	.	-1.2
COc1ccc(NC(=O)C(=O)N/N=C/c2cc(C)n(-c3cccc(Cl)c3Cl)c2C)c(OC)c1	.	5.3*
COC(=O)c1cnn(-c2cc(Oc3ccccc3)ncn2)c1N	.	5.7*
Cc1cccc(NC(=O)c2ccc(N3CCCCC3)c([N+](=O)[O-])c2)n1	.	3.1
CC1(C)Cc2c(sc3c2c(=N)n(Cc2ccco2)c(=O)n3CC(=O)Nc2cccc(Cl)c2)CO1	3.5	1.1
Cc1onc(-c2c(F)cccc2Cl)c1C(=O)Nc1sc2c(c1C#N)CCC(C(C)(C)C)C2 (stereo not given)	-0.3	11.4*
CC(C)Cn1c2c(c(O)c(C(=O)Nc3ccc(F)cc3)c1=O)CCCC2	-8.9	6.3*
Cc1cccc(-n2c(C)cc(/C=C3\C(=N)N4N=C(CC(C)C)SC4=NC3=O)c2C)c1	.	0.0

Source: PubChem BioAssay
